The results in this text go back to the supplement of paper PMC8975748.

Molecules are shown by their SMILES. Where a name gives a salt, the structure may show the parent alone.

The assay deals with Saccharomyces cerevisiae BY4741 SeMeCo community. Briefly: z-score of subpopulation abundance vs DMSO median, subpopulation auxotrophic for HLU; higher = larger share of this subpopulation than in DMSO controls. As to conditions: 10 µM; 24 h; SM minimal medium; subpopulation (auxotrophy): HLU. As for the experimental part: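 Fluorescent four-plasmid SeMeCo (self-establishing metabolically cooperating S. cerevisiae BY4741 community; plasmids pH-mRuby2, pL-mWasabi, pU-eCFP, pM-TagRFP657) was grown 24 h in minimal SM medium with each Selleck FDA-approved drug at 10 µM in 384-well plates. Cells were fixed and imaged by high-content confocal microscopy. For each auxotrophic subpopulation (and the prototroph), a z-score gives the deviation from the DMSO vehicle-control population median.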
For `COc1ccc2[nH]cc(CCN)c2c1` [5-Methoxytryptamine], the “z-score of subpopulation abundance” value is 0.69. Then `C[C@@H]1CC[C@H]2[C@@H](C)C(=O)O[C@@H]3O[C@@]4(C)CC[C@@H]1[C@]32OO4` [Artemisinin], with -0.05; and `CN(C)[C@@H]1C(=O)C(C(N)=O)=C(O)[C@@]2(O)C(=O)C3=C(O)c4c(O)ccc(Cl)c4[C@@](C)(O)[C@H]3C[C@@H]12` [Chlortetracycline HCl], with -0.5. Take `CCN(C)C(=O)Oc1cccc([C@H](C)N(C)C)c1` [Rivastigmine Tartrate]: the “z-score of subpopulation abundance” value was -0.41. Next, `CC[N+](C)(CC)CCOC(=O)C(O)(c1ccccc1)c1ccccc1` [Methylbenactyzine Bromide]: -0.28. On to `NCC(O)c1ccc(O)cc1` (racemic) [(+,-)-Octopamine HCl], for which the “z-score of subpopulation abundance” value is -0.28. Then `CCCN1C[C@H](CSC)C[C@@H]2c3cccc4[nH]cc(c34)C[C@H]21` [Pergolide Mesylate], with -0.75.

With `N#Cc1nn(-c2c(Cl)cc(C(F)(F)F)cc2Cl)c(N)c1[S+]([O-])C(F)(F)F` (stereo not given) [Fipronil], the “z-score of subpopulation abundance” value was -1.

Consider `Nc1nc(N)nc(NC2CC2)n1` [Cyromazine], for which the “z-score of subpopulation abundance” value amounted to 0.88.

As to `C=CN1CCCC1=O.II` [Povidone iodine], the “z-score of subpopulation abundance” value was 2.59. For the compound `CC[C@H]1CN2CC[C@]3(C(=O)Nc4ccccc43)[C@@H]2C[C@@H]1/C(=C\OC)C(=O)OC` [Rhynchophylline], the “z-score of subpopulation abundance” value stood at 0.21. Next, `Cc1cc(C(C#N)c2ccc(Cl)cc2)c(Cl)cc1NC(=O)c1cc(I)cc(I)c1O` (stereo not given) [Closantel]: 0.79; `COc1ccc(C=O)cc1` [p-Anisaldehyde]: -0.91; `CN(C)[C@@H]1C(=O)C(C(N)=O)=C(O)[C@@]2(O)C(=O)C3=C(O)c4c(O)cccc4[C@@](C)(O)[C@H]3[C@H](O)[C@@H]12` [Oxytetracycline (Terramycin)]: 0.16.

With `CN[C@@H]1[C@@H](O)[C@@H](O[C@@H]2[C@@H](O)[C@H](O[C@H]3O[C@H](CN)CC[C@H]3N)[C@@H](N)C[C@H]2N)OC[C@]1(C)O.CN[C@@H]1[C@@H](O)[C@@H](O[C@@H]2[C@@H](O)[C@H](O[C@H]3O[C@H]([C@@H](C)N)CC[C@H]3N)[C@@H](N)C[C@H]2N)OC[C@]1(C)O.CN[C@@H]1[C@@H](O)[C@@H](O[C@@H]2[C@@H](O)[C@H](O[C@H]3O[C@H]([C@@H](C)NC)CC[C@H]3N)[C@@H](N)C[C@H]2N)OC[C@]1(C)O` [Gentamicin Sulfate], the “z-score of subpopulation abundance” value is -0.42. Then `CC[C@@]1(O)C(=O)OCc2c1cc1n(c2=O)Cc2cc3ccccc3nc2-1` [Camptothecin], with -0.42; and `CCOC(=O)Nc1ccc(NCc2ccc(F)cc2)cc1N` [Retigabine 2HCl], with -0.42. Then `COC(=O)C1=CCCN(C)C1` [Arecoline HBr], with 0.06; and `CC(C)N(CCC(C(N)=O)(c1ccccc1)c1ccccn1)C(C)C` (stereo not given) [Disopyramide], with 1.07; and `NC(=O)CN1CCCC1=O` [Piracetam], with 1.5. As to `O=C(O[C@H]1C[N+]2(CCCOc3ccccc3)CCC1CC2)C(O)(c1cccs1)c1cccs1` [Aclidinium Bromide], the “z-score of subpopulation abundance” value is -0.54. Then `COc1ccc2c(c1)[C@]13CCCC[C@@H]1[C@H](C2)N(C)CC3` [Dextromethorphan hydrobromide hydrate], with -0.08. Then `C[C@H]1O[C@H](O[C@H]2[C@H](O)[C@@H](O)[C@@H](O)[C@H](O)[C@@H]2O)[C@@H](N)C[C@@H]1NC(=N)C(=O)O` [Kasugamycin hydrochloride], with 0.46; and `O=[N+]([O-])C(Br)(CO)CO` [Bronopol], with 0.49; and `COc1ccc(C(CN(C)C)C2(O)CCCCC2)cc1` (stereo not given) [Venlafaxine], with -0.41.

`Cc1cc(O)ccc1Cl` [Chlorocresol]: the “z-score of subpopulation abundance” value is -0.87. Then `CN(C)[C@@H]1C(=O)C(C(N)=O)=C(O)[C@@]2(O)C(=O)C3=C(O)c4c(O)cccc4[C@@](C)(O)[C@H]3[C@H](O)[C@@H]12` [Oxytetracycline Dihydrate], with 0.15. Next, `NCCc1c[nH]c2ccc(O)cc12` [Serotonin HCl]: -0.94; `CCN(CC)CCOC(=O)C(O)(c1ccccc1)c1ccccc1` [Benactyzine hydrochloride]: 0.38.

In the case of `CN[C@@H]1[C@@H](O)[C@@H](O[C@@H]2[C@@H](O)[C@H](O[C@H]3O[C@H]([C@@H](C)O)[C@@H](O)[C@H](O)[C@H]3N)[C@@H](N)C[C@H]2N)OC[C@]1(C)O` [Geneticin (G418 Sulfate)], the “z-score of subpopulation abundance” value came to 0.77. Take `CC1(C)SC2C(N)C(=O)N2C1C(=O)O` (stereo not given) [6-Aminopenicillanic acid]: the “z-score of subpopulation abundance” value is -0.15. With `C=CCN1C[C@H](C(=O)N(CCCN(C)C)C(=O)NCC)C[C@@H]2c3cccc4[nH]cc(c34)C[C@H]21` [Cabergoline], the “z-score of subpopulation abundance” value was -0.08. Next, `CCC1=C[C@H]2CN3CCc4c([nH]c5ccccc45)[C@](C(=O)OC)(C2)[C@H]13` [Catharanthine]: -0.62.

On to `CN1[C@@H]2C[C@@H](OC(=O)[C@H](CO)c3ccccc3)C[C@H]1[C@@H]1O[C@@H]12` [Scopolamine HBr trihydrate], for which the “z-score of subpopulation abundance” value is -0.91. Next, `CC(=O)OCC1=C(C(=O)O)N2C(=O)C(N)C2SC1` (stereo not given) [7-Aminocephalosporanic acid]: -0.25; `Nc1ccncc1` [4-Aminopyridine]: 0.05; `C[N+]1(C)[C@@H]2C[C@@H](OC(=O)[C@H](CO)c3ccccc3)C[C@H]1[C@@H]1O[C@@H]12` [Methscopolamine]: 0.5.

For `COc1ccc2c3c([nH]c2c1)C(C)=NCC3` [Harmaline], the “z-score of subpopulation abundance” value is -4.09.

With `CN1[C@@H]2C[C@@H](OC(=O)[C@H](CO)c3ccccc3)C[C@H]1[C@@H]1O[C@@H]12` [Scopolamine HBr], the “z-score of subpopulation abundance” value was -1.08. Next, `C=C(C)[C@H]1Cc2c(ccc3c2O[C@@H]2COc4cc(OC)c(OC)cc4[C@@H]2C3=O)O1` [Rotenone (Barbasco)]: 1.77.
